14-3-3 PPI: 14-3-3 gamma protein interaction modulation; P61981; FP, 14-3-3gamma / TMR-pS259-Raf peptide binding; inhibition, % at 40 µM; 160,000 tested, 0.19% active; AID 422; in the data active means inhibition above about 30%;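 further: 0% = protein plus tracer without compound and 100% = blank with tracer alone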
Target sequence (P61981 whole entry, looked up): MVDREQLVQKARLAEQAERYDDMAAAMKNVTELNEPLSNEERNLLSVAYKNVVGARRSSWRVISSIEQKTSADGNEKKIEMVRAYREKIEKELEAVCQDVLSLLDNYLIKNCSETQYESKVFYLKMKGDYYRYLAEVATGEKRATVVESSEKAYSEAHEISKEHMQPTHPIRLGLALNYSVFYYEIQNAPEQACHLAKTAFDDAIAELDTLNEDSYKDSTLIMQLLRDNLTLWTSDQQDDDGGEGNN
Active calls of the source: *; + = active, no number; ! = a repeat was not active. The entries come from a sample that favours hits as a whole.

SMILES	14-3-3 PPI
Cc1ccc(-c2nc3cc(N=Cc4cc(Cl)ccc4O)ccc3o2)cc1	-6.8
CC(C)(C)c1ccc(C(=O)Oc2cc(N)n(S(=O)(=O)c3ccc(F)cc3)n2)cc1	-8.9
CCOc1cccc2c1OC1(C)CC2NC(=O)N1c1ccc(F)cc1 (centres undefined)	-3.4
CCN1/C(=C/c2ccc3cc(OC)ccc3[n+]2CC)Sc2ccc(C)cc21	42.2*
CCN(CC)c1ccc2cc(C(=O)Nc3ccc(C)cc3)c(=O)oc2c1	-8.8
Cc1ccc(C(C)C)c(OCC(=O)Nc2ccc(C)c(C)c2)c1	-11.4
COC(=O)c1ccc(C(=O)OC)c(NC(=O)c2cccc([N+](=O)[O-])c2C)c1	-7.8
COc1ccc(CN(CCC(c2ccc(C)cc2)c2ccco2)C(C)=O)cc1 (centres undefined)	-8.0
Cc1ccc(CSc2nnc3c(n2)OC(c2cccc(C)n2)Nc2ccccc2-3)cc1 (centres undefined)	31.9*
Cc1ccc2nc(C)cc(OCC(=O)O)c2c1	-6.0
O=C(CN1C(=O)c2ccc([N+](=O)[O-])cc2C1=O)Nc1ccccc1[N+](=O)[O-]	3.1
CN(C)c1ccc(-c2nc3cc(N=Cc4cc(Cl)ccc4O)ccc3o2)cc1	-36.5
Cc1ccc(C2C(=O)N(C3CCCCCC3)CC(=O)N2C2CCCCCCC2)cc1 (centres undefined)	-10.2
O=C(CN1C(=O)c2ccc([N+](=O)[O-])cc2C1=O)Nc1ccccc1O	-5.3
CN1C(=S)SC(N(O)C(=O)Nc2ccccc2)C1(C)C (centres undefined)	42.7*
O=C(O)Cn1c(-c2ccccc2)nc2ccccc21	-2.3
O=C1c2ccccc2-c2ncnc3ccc(Cl)c1c23	-3.7
COc1cc(C2C(C(=O)OCc3ccccc3)=C(C)NC3=C2C(=O)CC(c2ccccc2)C3)ccc1O (centres undefined)	2.8
c1ccc(C(CCC2CC2)Sc2nnc3c(n2)[nH]c2ccccc23)cc1 (centres undefined)	1.9
Oc1ccc(Cl)cc1C=Nc1ccc(-c2nc3cc(Cl)ccc3o2)cc1	84.5*
Cc1ccccc1-c1nc2cc(N=Cc3cc(Cl)cc([N+](=O)[O-])c3O)ccc2o1	-5.5
Cc1ccc(CN2C(=O)c3ccccc3C2C(=O)NCCCN2C(C)CCCC2C)cc1 (centres undefined)	6.1
CC(=O)OCCNc1ccc2noc3c2c1C(=O)c1ccccc1-3	+
O=C(CCS(=O)(=O)c1ccc(Br)cc1)NCCN1CCN(c2ccccc2F)CC1	-3.5
O=C1c2ccccc2-c2ccc(Br)c3cccc1c23	-0.5
SMILES	14-3-3 PPI
Cc1c(C)c2cc(Cl)c(O)c(CN3CCN(C)CC3)c2oc1=O	0.6
COc1ccc(C=Nc2ccco2)cc1	31.9*
CC1(C)C(N(O)C(=O)Nc2ccccc2)N(c2cccc(Cl)c2)C(=O)N1O (centres undefined)	-5.9
COc1ccc(NC(=O)C2=C(C)NC(=S)NC2c2ccc(C)cc2)c(OC)c1 (centres undefined)	0.8
CN(C(=O)c1ccc2c(c1N)C(=O)c1ccccc1C2=O)c1ccccc1	132.1*
O=C(NCc1ccccn1)c1ccc(CS(=O)(=O)Cc2ccc(Cl)cc2)o1	1.8
O=C(CSc1ncccn1)Nc1ccccc1C(=O)O	-11.8
COCCNC(=O)Cn1cnc2sc(C)cc2c1=O	-2.2
Cc1ccc(CNC(=O)CCNC(=O)c2ccc(Br)o2)cc1	-3.6
O=C1c2cccc3c(N4CCCCC4)ccc(c23)C(=O)N1c1ccccc1	3.5
CCOC(=O)C(=O)C(C#N)c1ccccc1 (centres undefined)	-6.8
Clc1ccc(CSc2nnc3c(n2)OC(c2ccncc2)Nc2ccccc2-3)cc1 (centres undefined)	-47.4
O=C(O)c1ccc2c3c(cccc13)C(=O)N(c1ccc(Cl)cc1)C2=O	-8.0
COc1ccc(OC)c(NC(=O)COc2cc(C)ccc2C(C)C)c1	74.2*
Cc1oc(-c2cccs2)nc1CSCC(=O)NC1CCCCCCC1	-5.6
Cc1cccc(Oc2cc([N+](=O)[O-])cc3c2C(=O)Nc2ccccc2O3)c1	-83.1
CCSc1c(C(N)=O)ccc2c1C(=O)c1ccccc1C2=O	-41.7
O=C1c2cccc3c(NCCO)ccc(c23)C(=O)N1c1ccccc1	195.8*
CNc1c(C(=O)O)ccc2c1C(=O)c1ccccc1C2=O	-149.1
CC1CC(=O)N(c2ccc(N(C)Cc3ccccc3)c([N+](=O)[O-])c2)C1=O (centres undefined)	-3.8
CC(=O)Nc1ccc(Nc2ccccc2)c2c1C(=O)c1ccccc1C2=O	-15.5
COCCOC(=O)C1=C(C)NC(=S)NC1c1ccc(C)cc1 (centres undefined)	-5.9
CCOCCCNC(=O)c1cc2cc3cc(OC)ccc3nc2s1	-3.5
CCc1ccc(S(=O)(=O)N=C2C=C(Nc3ccc(C(=O)OC)cc3)C(=O)c3ccccc32)cc1	32.5*
O=C(CC1OC(=O)C(Br)=C1Br)CC1OC(=O)C(Br)=C1Br (centres undefined)	-20.7
SMILES	14-3-3 PPI
CC1=NN(C(=O)c2ccc(C(C)(C)C)cc2)C(O)(c2cccnc2)C1 (centres undefined)	-6.5
Cc1ccc(-c2nc3cc(N=Cc4cccc([N+](=O)[O-])c4O)ccc3o2)cc1C	-59.8
O=C(CC1Sc2ccccc2NC1=O)NCCc1ccccc1 (centres undefined)	1.4
CCc1nc(C)ccc1OCC(=O)O	74.1*!
O=C(NCCc1ccccc1Cl)C(=O)NCc1ccccc1	0.7
Cc1nc2nc(-c3ccccc3)[nH]n2c(=O)c1Cc1ccccc1	-15.4
CCN1/C(=C/c2ccc3cc(OC)ccc3[n+]2CC)Sc2ccc(Cl)cc21	12.0
CCCCCOC(=O)C1=C(C)NC(=O)NC1c1ccc(Cl)cc1 (centres undefined)	0.2
CC(=O)C(c1ccccc1)C(C#N)(C#N)C(C#N)C#N (centres undefined)	66.5*
O=C(O)C1Sc2[nH]c(=O)sc2C2c3ccccc3OC(=O)C12 (centres undefined)	-33.8
CCn1c(CSc2nnc(-c3cccnc3)n2-c2ccccc2C)nc2cc(C(=O)O)ccc21	126.9*
CC1=C(C(=O)Nc2ccccc2)C(c2ccc([N+](=O)[O-])cc2)NC(=S)N1 (centres undefined)	3.5
O=C(Nc1ccc(S(=O)(=O)N2CCCCC2)cc1)c1sc2ccccc2c1Cl	-30.7
COc1ccc(Nc2cc(C)nc3c(C)cccc23)cc1	-6.0
CCN(CC)S(=O)(=O)c1ccc(-c2csc(=Nc3ccc(F)cc3)n2CCO)cc1	-11.6
COc1ccc(N(CC(=O)Nc2ccc(Br)cc2)S(=O)(=O)c2ccc(C)cc2)cc1OC	-5.7
O=C1c2ccccc2C(=O)N1c1ccc(Cl)cc1	-0.4
CC(=O)c1c2c3c(c(Br)ccc3n(C)c1=O)C(=O)c1ccccc1-2	-1.3
CC(=O)OCc1cnc(C)c2oc(=Nc3ccc(Br)cc3)c(C(=O)Nc3ccc(C)cc3)cc12	-7.2
Cc1cc(C)cc(-n2ccnc2SCC(=O)Nc2c(C)cc(C)cc2C)c1	1.2
Cc1cc([N+](=O)[O-])ccc1NC(=O)c1ccc(F)cc1	4.0
Cc1nc2ccc(C(=O)O)cc2c2c1CC(C)S2 (centres undefined)	73.4*
COc1ccc(N=Cc2cc([N+](=O)[O-])cc(Br)c2O)cc1OC	8.6
O=C1c2cccc3c(O)ccc(c23)C(=O)N1c1ccc(Cl)cc1	95.5*
Cc1cc(=O)oc2c(CN3CCCCC3)c(O)c(Cl)cc12	-7.0

Source: PubChem BioAssay (Emory University Molecular Libraries Screening Center)
